Source: PubChem BioAssay (National Center for Advancing Translational Sciences (NCATS))
In the library only some 21% were active in any assay of this set; here they are far more common.
AMA1 RON2 block = qHTS for Inhibitors of AMA1-RON; Towards Development of Antimalarial Drug Lead: Primary Screen. Plasmodium falciparum AMA1 (3D7) - RON2 peptide interaction. AlphaScreen AMA1-biotinylated RON2 peptide binding. Potency, µM (titrated, usually from 58.2 µM), without a hit: at the top dose activity change, negative = inhibition, usual class: inhibitors. 360,000 compounds, 0.2% hits. AID 720542, 2013;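 also: potency is read from the fitted curve at half-maximal effect; 0% = vehicle wells and -100% = peptide control; nearly all actives have a fitted effect of over 45% in size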
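AMA1 (3D7) with his tag at 25 nM final met compounds first, then biotinylated RON2 peptide at 25 nM; detection used donor plus acceptor beads, 10 µg/mL apiece, read by AlphaScreen after 30 min at room temperature.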
HCV inh = qHTS Assay for Inhibitors of Hepatitis C Virus (HCV); Huh7.5.1 HCVcc-Cre infection, luciferase reporter, 44 h; Potency, µM (top dose mostly 41.8 µM), for the others: top-dose activity change, negative = inhibition, actives largely listed as inhibitors; 340,000 compounds, 3.4% hits; AID 651820, 2012; also: potency is read from the fitted curve at half-maximal effect; % is scaled to controls: 0 for no effect and ±100 for the full control effect
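Luciferase read-out (15 sec integration) after a 15 min room-temperature substrate step quantifies HCVcc-Cre infection. Cells, 1,000 per well, had compound added 4 h post-plating, then virus at ~0.5 moi, and were cultured 44 h.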
Shiga inhibitor = A qHTS for Small Molecule Inhibitors of Shiga Toxin; 290,000 compounds, 9.2% hits; Vero cells, Shiga toxin protein synthesis inhibition reporter; AID 2315, 2010; inhibition, % at 38.7 µM; in the data active = inhibition mostly above about 28%, no sharp cut-off; inactive = mostly below about 43%; also: 0% is about no effect
CHX counter = Cycloheximide Counterscreen for Small Molecule Inhibitors of Shiga Toxin; max response, %; AID 2314, 2010; cell reporter, cycloheximide protein synthesis inhibition counterscreen; 300,000 compounds, 12% hits; in the data active = max response mostly above about 13%, no sharp cut-off; inactive = mostly below about 14%; also: read at 38.3 µM for the half of the compounds with a filed dose; 0% is about no effect
Pf growth 48h = Primary qHTS for delayed death inhibitors of the malarial parasite plastid, 48 hour incubation | AID 504832, 2011 | P. falciparum luciferase growth in erythrocytes, 48 h | Potency, µM (top dose mostly 28.7 µM), for inactives: at the top dose activity change, negative = inhibition, actives largely listed as inhibitors | 310,000 compounds, 5.9% hits; also: potency is read from the fitted curve at half-maximal effect; % is scaled to controls: 0 for no effect and ±100 for the full control effect
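Compounds are pin-transferred into medium, infected erythrocytes (2% hematocrit, 0.1% parasitemia final) are added, and plates sit one parasite generation at 37 C in 5% CO2. Detection reagent is then added and luminescence measured.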
Pf growth 96h = Primary qHTS for delayed death inhibitors of the malarial parasite plastid, 96 hour incubation. P. falciparum luciferase reporter growth, 96 h. Potency, µM (titrated, usually from 28.7 µM), for inactives: at the top dose activity change, negative = inhibition, actives largely listed as inhibitors. 320,000 compounds, 6.9% hits; also: potency is read from the fitted curve at half-maximal effect; % is scaled to controls: 0 for no effect and ±100 for the full control effect
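Two-generation exposure (96 h) targets delayed-death phenotype. Reporter parasites carrying integrated firefly luciferase, in red cells at 2% hematocrit and 0.05% parasitemia final, kept at 37 C, 5% CO2; luminescence loss indicates inhibition.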
* hit, by the source's call; ? = inconclusive; · = not tested or not shown; [ ] = dose if it differs, or a comment. Unless noted, calls follow the shape of the dose curve; as a rule, active = well fitted curve in the direction sought with a large enough effect; inconclusive = small, poorly fitted or top-dose-only effect, or another doubt; inactive = no such curve, though single readings can be large; an effect the other way counts as inactive or inconclusive.

SMILES	AMA1 RON2 block	HCV inh	Shiga inhibitor	CHX counter	Pf growth 48h	Pf growth 96h
COC1[C@@H](OC)C[C@H](C)[C@@H](OC)C2=CC(=O)C=C(NC(=O)/C(C)=C/C=C\[C@H](OC)[C@@H](OC(N)=O)/C(C)=C/[C@@H]1C)C2=O (stereo partly specified)	·	·	3	-2	·	·
c1ccc(C2Nc3ccccc3Oc3ccccc32)cc1 (stereo unspecified)	-6%	?	9	-3	10µM*	5.2µM*
Cc1cccc(N2CC(C(=O)Nc3ccc4c(c3)OCCO4)CC2=O)c1C (stereo unspecified)	-1%	-6%	71*	11	7%	24%
O=C1c2ccccc2C(c2nnnn2Cc2ccccc2)N1C1CC1 (stereo unspecified)	6%	·	·	·	·	·
O=[N+]([O-])c1cnc(Sc2ccncn2)c([N+](=O)[O-])c1	21%	·	·	·	·	·
CN(C)S(=O)(=O)c1ccc(-c2csc(N/N=C/c3ccc(O)cc3)n2)cc1	-2%	10µM*	32	14*	0.33µM*	0.066µM*
Cc1ccc(C)c(S(=O)(=O)N2CCN(C(=O)c3ccc(OCc4c(C)noc4C)cc3)CC2)c1	-12%	?	·	·	?	?
CCN(CC)C(=O)CSc1ncnc2c1nnn2-c1ccc(F)cc1	19%	-1%	5	-1	2%	11%
O=C(N/N=C/c1ccco1)c1cc(-c2ccc(Cl)cc2)n[nH]1	64%	-7%	10	-3	-15%	-14%
CC1=CC(C)(C)NC(=S)N1c1ccc(N(C)C)cc1	-6%	4%	·	·	·	·
CCCCOc1ccc(-c2ncc(C(=O)O)c(C)n2)cc1	-4%	31%	99*	28*	191%	24%[5.75 µM]
CN(C)c1ccc(C(=S)N2CCNCC2)cc1	0%	-7%	8	2	19%	-4%
COc1ccccc1C(=O)NC1CCSc2ccccc21 (stereo unspecified)	5%	-12%	-19	-1	-24%	?
COc1ccc(-n2nnnc2SCC(N)=O)cc1	-3%	6%	-10	-1	0%	·
CN(C(=O)C1CCCN(c2ncnc3c2nc2n3CCCCC2)C1)c1cccc(Cl)c1 (stereo unspecified)	0%	?	-6	3	2.9µM*	-3%
CCOc1ccccc1N1CC(C(=O)N(Cc2nnc(-c3ccccc3Cl)o2)C2CC2)CC1=O (stereo unspecified)	48%	-3%	·	·	?	9.3µM*
Cc1nnc(SCC(=O)NC(=O)Nc2ccc3c(c2)OCCO3)s1	-17%	13%	45*	30*	109%	-5%
O=C(CSc1ncccc1-c1nc2ccccc2[nH]1)N1CCc2ccccc21	3%	-23%	26	85*	0%	110%
COc1ccc(-c2cc(C(F)F)n3ncc(C(=O)Nc4ccc(C(=O)N5CCOCC5)cc4)c3n2)cc1	-1%	-13%	1	-3	?	44%
CCOC(=O)CNC(=O)CSc1nccn1Cc1ccco1	2%	11%	-8	-2	4%	39%
CCOc1ccc(N=C(/C(C(=O)C(=O)N2CCOCC2)=C(\O)c2ccccc2)c2ccccc2)cc1	37%	18%	62*	53*	163%	-24%
COc1ccc(Nc2c3c(nc4c(-c5ccccc5)c(C)nn24)CCC3)cc1	41%	10%	-3	4	13µM*	5.9µM*
CCN(CC)c1ccc(/C=c2\sc3nc4ccccc4n3c2=O)c(O)c1	42%	?	38*	19	8.3µM*	10µM*
CC(=O)c1cccc(NC(=O)/C=C/c2ccc([N+](=O)[O-])s2)c1	2%	?	96*	33*	-6%	?
CC(C)Cc1nc(SCC(=O)N2CCCC2)c2c(=O)n(C)c(=O)n(C)c2n1	0%	-25%	-3	-1	0%	45%
SMILES	AMA1 RON2 block	HCV inh	Shiga inhibitor	CHX counter	Pf growth 48h	Pf growth 96h
Cc1ccc(C(C(=O)NC2CCCCC2)N(Cc2ccccc2)C(=O)Cc2c[nH]c3ccccc23)o1 (stereo unspecified)	-9%	?	-12	-2	?	?
CCOC(=O)N1CCC(N2Cc3cccc(C(=O)NCc4ccc5c(c4)OCO5)c3C2=O)CC1	-3%	?	-8	1	7.4µM*	?
CCN(CC)S(=O)(=O)c1ccc(N2CCOCC2)c(NS(=O)(=O)c2ccc(C)cc2)c1	0%	0%	-4	-2	?	5.9µM*
COc1ccc(NC(=O)c2ccco2)cc1NC(=O)c1c(OC)cccc1OC	7%	0%	0	-3	-6%	2.3µM*
CC(C)(C)C(=O)Nc1nnc(CCc2ccccc2)s1	8%	27%	81*	50*	145%	472%
COc1ccc(-n2nnnc2SCC(=O)NC(=O)Nc2ccc3c(c2)OCCO3)cc1	-3%	7%	92*	21*	35%	·
Cc1ccc(NC(=O)C(OC(=O)c2ccc(F)cc2)c2ccccc2)cc1Cl (stereo unspecified)	-8%[11.6 µM]	-40%	-1	2	?	-104%
Cc1nn(CC(=O)NCCc2cccs2)c(=O)c2nn(-c3ccccc3)c(C)c12	-9%	-18%	19*	22*	-8%	?
OCC1(CO)CCCC(CO)(CO)C1O	-6%	10%	·	·	·	·
COC(=O)c1cc(Cl)c(NC(=O)c2ccc(C(C)(C)C)cc2)cc1OC	-4%	?	44*	26*	14%	44%
CCN1CCN(c2nc3c(c(=O)[nH]c(=O)n3C)n2Cc2ccccc2F)CC1	22%	7%	·	-1	3%	31%
O=C(Nc1nc2ccc(S(=O)(=O)N3CCCCC3)cc2s1)c1ccncc1	32%	-1%	2	-4	?	-19%
COc1ccc(-c2cc(C(F)F)n3ncc(C(=O)N4CCN5CCCC5C4)c3n2)cc1 (stereo unspecified)	-8%	?	14	-3	?	9.3µM*
Cc1ccc(N2C(=O)c3ccccc3C2O)nc1 (stereo unspecified)	·	5%	0	7	24%	?
COC(=O)[C@@]1(Cc2ccccc2)[C@H]2c3cc(C(=O)N4CCCC4)n(Cc4ccsc4Br)c3C[C@H]2CN1C(=O)c1ccccc1	·	4%[8.37 µM]	-6	-1	?	3.3µM*
c1ccc(CCN2CCCCC2)nc1	12%	1%	·	·	·	·
Cn1c(SCC(=O)c2cc3ccccc3o2)nnc1-c1ccccc1	15%	?	11	7	2%	-7%
COc1ccc(CC(=O)Nc2ccc(-c3cn4ccccc4n3)cc2)cc1	5%	?	112*	25*	70%	·
COc1ccc(NC(=O)C2Cc3c(-c4cccc(C(N)=O)c4)ccnc3O2)cc1 (stereo unspecified)	-5%	·	·	·	·	·
